Data published in PubChem BioAssay AID1159580 (chemical genetic matrix, 2015).
Several values for one entry are separate records, joined by “and”; a condition that tells them apart may be missing. Equal values may be shown once. Screen size: about 5,500 compounds; about 2,000 (36%) were called active. About 18% were inconclusive and are not listed. No stated cut-off is given here; in the data, active means normalized growth mostly below about 0.91 (no sharp cut-off); inconclusive means no clear call, values can overlap the other calls; inactive means mostly above about 0.92. Some of the results follow.

Experiment: chemical genetic growth profiling, strain panel (AID 1159580);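 further: tested at 20 µM; growth read once vehicle control cultures reached saturation at 30 °C; 1 = growth at the plate median or of vehicle wells; lower values mean less growth of the strain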
Settings: S. cerevisiae deletion strains, growth OD
[1] = locus YPL055C, strain LGE1, hits give low values
[2] = locus YPL241C, strain CIN2, hits give low values

Measured: normalized growth

Cc1cc(C)c(NC(=O)C[C@H](CC(=O)O)c2cccc3ccccc23)c(C(=O)N2CCC3(CCCC3)CC2)c1
inactive: locus YAL040C, strain CLN3, hits give low values 1.01 | locus YCL061C, strain MRC1 (second series), hits give low values 0.986 | locus YDR363W, strain ESC2, hits give low values 0.973 | locus YER002W, strain NOP16, hits give low values 0.975 | locus YGR078C, strain PAC10, hits give low values 0.972 | locus YGR229C, strain SMI1, hits give low values 1.01 | locus YMR263W, strain SAP30, hits give low values 0.995 | locus YNL175C, strain NOP13, hits give low values 0.976 | locus YNL197C, strain WHI3, hits give low values 0.964 | locus YNL224C, strain SQS1, hits give low values 0.977 | locus YNL322C, strain KRE1, hits give low values 0.99 | locus YOR083W, strain WHI5 (second series), hits give low values 0.977 | [1] 0.972 | [2] 0.987

CC(C)(C#N)O[C@@H]1O[C@H](CO)[C@@H](O)[C@H](O)[C@H]1O
inactive: locus YAL013W, strain DEP1, hits give low values 1 | locus YAL021C, strain ccr4, hits give low values 1.01 | locus YAL026C, strain drs2, hits give low values 1 | locus YAL030W, strain snc1, hits give low values 1 | locus YBL061C, strain skt5, hits give low values 0.998 | locus YBR009C, strain hhf1, hits give low values 1 | locus YBR021W, strain FUR4, hits give low values 1.1 | locus YBR023C, strain chs3, hits give low values 1 | locus YBR171W, strain sec66, hits give low values 1.01 | locus YBR229C, strain ROT2, hits give low values 0.997 | locus YBR231C, strain swc5, hits give low values 0.998 | locus YBR279W, strain paf1, hits give low values 1.01 | locus YCL011C, strain gbp2, hits give low values 1.01 | locus YCL016C, strain dcc1, hits give low values 1 | locus YCL029C, strain bik1, hits give low values 0.993 | locus YCL069W, strain vba3, hits give low values 0.997 | locus YCR088W, strain abp1, hits give low values 1.01 | locus YDL005C, strain med2, hits give low values 0.993 | locus YDL035C, strain GPR1, hits give low values 1.02 | locus YDL040C, strain nat1, hits give low values 1.01 | locus YDL074C, strain BRE1, hits give low values 1.02 | locus YDL101C, strain DUN1, hits give low values 1.01 | locus YDL185W, strain tfp1, hits give low values 0.983 | locus YDL192W, strain arf1, hits give low values 0.988 | locus YDR001C, strain nth1, hits give low values 1.01 | locus YDR069C, strain doa4, hits give low values 1.03 | locus YDR101C, strain arx1, hits give low values 0.997 | locus YDR137W, strain rgp1, hits give low values 1.02 | locus YDR150W, strain NUM1, hits give low values 1.02 | locus YDR159W, strain sac3, hits give low values 0.965 | locus YDR162C, strain NBP2, hits give low values 1.05 | locus YDR195W, strain ref2 0.98 | locus YDR297W, strain sur2, hits give low values 1.01 | locus YDR318W, strain mcm21, hits give low values 1 | locus YDR334W, strain swr1, hits give low values 1 | locus YDR335W, strain msn5, hits give low values 1 | locus YDR388W, hits give low values 0.992 | locus YDR392W, strain spt3, hits give low values 1.02 | locus YDR502C, strain sam2, hits give low values 0.998 | locus YEL003W, strain gim4, hits give low values 1.01 | locus YEL037C, strain rad23, hits give low values 1.01 | locus YEL061C, strain CIN8 (second series), hits give low values 1.02 | locus YEL061C, strain CIN8, hits give low values 1 | locus YER015W, strain faa2, hits give low values 0.998 | locus YER016W, strain bim1, hits give low values 0.999 | locus YER110C, hits give low values 0.985 | locus YER111C, strain swi4, hits give low values 1.01 | locus YER155C, strain BEM2 (second series), hits give low values 1.02 | locus YER155C, strain BEM2, hits give low values 0.99 | locus YER167W, strain BCK2, hits give low values 1.01 | locus YFR010W, strain ubp6, hits give low values 1.01 | locus YGL078C, strain dbp3, hits give low values 0.989 | locus YGL086W, strain mad1, hits give low values 0.997 | locus YGL167C, strain pmr1, hits give low values 1 | locus YGL173C, strain kem1, hits give low values 1 | locus YGL227W, strain vid30, hits give low values 1 | locus YGL240W, strain doc1, hits give low values 1.01 | locus YGL248W, strain PDE1, hits give low values 1.01 | locus YGL253W, strain hxk2, hits give low values 1 | locus YGR135W, strain pre9, hits give low values 0.975 | locus YGR252W, strain gcn5, hits give low values 0.979 | locus YHR013C, strain ard1, hits give low values 0.996 | locus YHR027C, strain rpn1, hits give low values 0.984 | locus YHR030C, strain SLT2, hits give low values 0.997 and 1.06 | locus YHR079C, strain IRE1 (second series), hits give low values 0.994 | locus YHR079C, strain IRE1, hits give low values 1.07 | locus YHR094C, strain hxt1, hits give low values 0.984 | locus YHR129C, strain ARP1, hits give low values 1 | locus YHR142W, strain chs7, hits give low values 1 | locus YHR200W, strain rpn10, hits give low values 0.995 | locus YIL066C, strain RNR3, hits give low values 1.02 | locus YIL073C, strain SPO22, hits give low values 1 | locus YIL125W, strain kgd1, hits give low values 1 | locus YIR030C, strain dcg1, hits give low values 0.998 | locus YJL092W, strain hpr5, hits give low values 1 | locus YJL095W, strain BCK1 (second series), hits give low values 1.01 | locus YJL095W, strain BCK1, hits give low values 1.05 and 0.974 | locus YJL115W, strain asf1, hits give low values 0.999 | locus YJL129C, strain trk1, hits give low values 1.03 | locus YJL134W, strain LCB3, hits give low values 0.993 | locus YJL154C, strain vps35, hits give low values 1.01 | locus YJL164C, strain tpk1, hits give low values 1 | locus YJL166W, strain qcr8, hits give low values 1.01 | locus YJL168C, strain set2, hits give low values 1 | locus YJL187C, strain SWE1 (second series), hits give low values 1.03 | locus YJL187C, strain SWE1, hits give low values 1 | locus YJR043C, strain POL32, hits give low values 1.02 | locus YJR066W, strain TOR1, hits give low values 0.981 | locus YJR075W, strain HOC1, hits give low values 1.02 | locus YKL009W, strain mrt4, hits give low values 0.982 | locus YKL068W, hits give low values 0.998 | locus YKL085W, strain MDH1 (second series), hits give low values 1.01 | locus YKL085W, strain MDH1, hits give low values 1.01 | locus YKL160W, strain elf1, hits give low values 1 | locus YKL190W, strain CNB1, hits give low values 1.02 | locus YKR001C, strain vps1, hits give low values 1 | locus YKR026C, strain gcn3, hits give low values 0.997 | locus YKR091W, strain srl3, hits give low values 1 | locus YLL001W, strain dnm1, hits give low values 1.01 | locus YLL026W, hits give low values 0.99 | locus YLL041C, strain sdh2, hits give low values 1.01 | locus YLR027C, strain aat2, hits give low values 1 | locus YLR039C, strain RIC1, hits give low values 1.05 | locus YLR058C, strain SHM2, hits give low values 1.01 | locus YLR102C, strain apc9, hits give low values 0.983 | locus YLR113W, strain HOG1, hits give low values 0.999 | locus YLR221C, strain rsa3, hits give low values 1.03 | locus YLR258W, strain gsy2, hits give low values 1.01 | locus YLR262C, strain YPT6 (second series), hits give low values 1.01 | locus YLR262C, strain YPT6, hits give low values 1.07 | locus YLR268W, strain sec22, hits give low values 1 | locus YLR320W, strain mms22, hits give low values 0.999 | locus YLR330W, strain CHS5, hits give low values 0.994 | locus YLR342W, strain FKS1 (second series), hits give low values 1.02 | locus YLR342W, strain FKS1, hits give low values 1 | locus YLR357W, strain rsc2, hits give low values 0.971 | locus YLR370C, strain arc18, hits give low values 1 | locus YLR371W, strain rom2, hits give low values 0.982 | locus YLR384C, strain iki3, hits give low values 0.986 | locus YLR418C, strain cdc73, hits give low values 1.01 | locus YML016C, strain PPZ1, hits give low values 0.987 | locus YML032C, strain rad52, hits give low values 1.01 | locus YML120C, strain ndi1, hits give low values 0.994 | locus YML124C, strain tub3, hits give low values 0.994 | locus YMR058W, strain fet3, hits give low values 0.999 | locus YMR078C, strain ctf18, hits give low values 0.976 | locus YMR125W, strain sto1, hits give low values 1 | locus YMR129W, hits give low values 0.996 | locus YMR205C, strain PFK2, hits give low values 1.02 | locus YMR223W, strain ubp8, hits give low values 0.984 | locus YMR231W, strain pep5, hits give low values 0.996 | locus YMR307W, strain GAS1, hits give low values 0.96 | locus YNL067W, strain RPL9B, hits give low values 1.04 | locus YNL071W, strain lat1, hits give low values 1.01 | locus YNL183C, strain NPR1, hits give low values 0.973 | locus YNL209W, strain ssb2, hits give low values 1.01 | locus YNL233W, strain BNI4, hits give low values 1.02 | locus YNL248C, strain rpa49, hits give low values 0.984 | locus YNL250W, strain rad50, hits give low values 0.978 | locus YNL271C, strain bni1, hits give low values 0.987 | locus YNL298W, strain CLA4, hits give low values 0.987 | locus YNL307C, strain MCK1, hits give low values 1.02 | locus YNL322C, strain KRE1 (second series), hits give low values 0.993 | locus YNR049C, strain mso1, hits give low values 1 | locus YNR052C, strain pop2, hits give low values 0.984 | locus YOL006C, strain TOP1, hits give low values 1.06 | locus YOL012C, strain htz1 0.871 | locus YOL147C, strain pex11, hits give low values 0.995 | locus YOR001W, strain rrp6, hits give low values 1.01 | locus YOR061W, strain CKA2, hits give low values 0.997 | locus YOR069W, strain VPS5, hits give low values 0.99 | locus YOR070C, strain gyp1, hits give low values 1.01 | locus YOR080W, strain dia2, hits give low values 1.01 | locus YOR083W, strain WHI5, hits give low values 1.01 | locus YOR106W, strain vam3, hits give low values 1.04 | locus YOR136W, strain idh2, hits give low values 0.985 | locus YOR144C, strain elg1, hits give low values 0.997 | locus YOR184W, strain ser1, hits give low values 1.03 | locus YOR231W, strain MKK1, hits give low values 1.01 | locus YOR265W, strain rbl2, hits give low values 1.01 | locus YOR270C, strain vph1, hits give low values 1.22 | locus YOR290C, strain snf2, hits give low values 1.02 | locus YOR316C, strain cot1, hits give low values 0.983 | locus YPL051W, strain arl3, hits give low values 1.01 | [1] 1.06 | locus YPL078C, strain atp4, hits give low values 1.01 | locus YPL106C, strain sse1, hits give low values 0.985 | locus YPL240C, strain hsp82, hits give low values 0.995 | [2] 1.01 | locus YPL256C, strain CLN2, hits give low values 1.06 | locus YPR119W, strain clb2, hits give low values 0.996 | locus YPR141C, strain kar3, hits give low values 0.982 | locus YPR163C, strain tif3, hits give low values 0.997 | locus YPR167C, strain met16, hits give low values 1.01 | strain wtn01, hits give low values 0.984
